In PubChem BioAssay (NCI):
Compounds without any hit were thinned out: in the full panel of roughly 83,000, 20% have a hit.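 Single-concentration screen, 48 h exposure, 96-well plates. Endpoint: percent growth. Below 10 = active.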 Unmarked numbers belong to inactive results. The source made the active and inactive calls.

Columns and labels:
Assay in all cases: NCI-60 one-dose screen, 48 h (100 = growth as untreated, 0 = no growth, -100 = all killed)
Conditions in all cases: 10 µM unless noted
[1] = tested on: NCI-H23 lung
[2] = tested on: NCI-H226 lung
[3] = tested on: NCI-H322M lung
[4] = tested on: HOP-62 NSCLC
[5] = tested on: NCI-H460 lung
[6] = tested on: NCI-H522 lung
[7] = tested on: A549/ATCC NSCLC
[8] = tested on: 786-0 renal
[9] = tested on: COLO 205 colon
[10] = tested on: DU-145 prostate
[11] = tested on: K-562 leukemia
[12] = tested on: MALME-3M melanoma
[13] = tested on: MDA-MB-231 breast
[14] = tested on: RXF 393 renal
[15] = tested on: SF-268 CNS
[16] = tested on: SF-295 CNS
[17] = tested on: SF-539 CNS
[18] = tested on: UACC-257 melanoma
[19] = tested on: M14 melanoma

Structure (SMILES) | growth [1] [%] | growth [2] [%] | growth [3] [%] | growth [4] [%] | growth [5] | growth [6] [%] | growth [7] [%] | growth [8] | growth [9] | growth [10] | growth [11] | growth [12] | growth [13] | growth [14] [%] | growth [15] [%] | growth [16] | growth [17] | growth [18] | growth [19]
CCN1CCN(C(=O)[C@@]2(C)CC[C@]3(C)CC[C@]4(C)C(=CC(=O)[C@@H]5[C@@]6(C)CC[C@H](OC7C[C@@H](O)[C@@H](O)C(C)O7)C(C)(C)[C@@H]6CC[C@]54C)[C@@H]3C2)CC1 (stereo partly drawn) | 45.2 | 26.3 | 37 | 26.9 | -79.5% (active) | 38.6 | 12.5 | -60.5% (active) | 106% | 2.94% (active) | 8.78% (active) | 2.56% (active) | 6.15% (active) | 60.4 | 24.2 | -78% (active) | -59.2% (active) | 14.8% | -55.2% (active)
Cc1ccsc1-c1ccc2c(c1)COC2(CCCN(C)C)c1ccc(F)cc1 (stereo not drawn) | 70.6 | 93 | 68.5 | 69.4 | 10.3% | 55.1 | 45.9 | 63.8% | -43.9% (active) | 60% | 1.22% (active) | -14% (active) | 51.1% | 28.2 | 65.2 | 57.1% | 67% | -10.5% (active) | -57.5% (active)
C=C(C)[C@@H]1CC[C@]2(C(=O)NNC(=O)c3cccnc3)CC[C@]3(C)[C@H](CC[C@@H]4[C@@]5(C)CCCNC(C)(C)[C@@H]5CC[C@]43C)[C@@H]12 | 84.4 | 83.2 | 101 | 84.9 | 95.9% | 99.4 | 71.6 | 94.8% | 20.6% | 91.3% | 1.18% (active) | 66.6% | 87% | 79.7 | 87 | 90.3% | 81.3% | 61.9% | 63.8%
CC1(n2nnnc2N2CCCN(c3ncccc3N)CC2)CCC1 | 103 | 90.4 | 94.2 | 99 | 99.5% | 100 | 107 | 104% | 111% | 109% | 87.8% | 98.6% | 99.9% | 98.2 | 97 | 95.5% | 94.8% | 108% | 97.8%
Oc1cc(/C=C/c2nc(N3CCOCC3)c3cc(Cl)c(Cl)cc3n2)cc(O)c1O | 101 | 85.8 | 113 | 97.2 | 101% | 88.6 | 106 | 95.7% | 108% | 104% | 81.5% | 107% | 106% | 98.8 | 108 | – | 94.1% | 99.8% | 102%
CN1CCN(CCOc2ccc(-c3cnc4c(-c5cccc(F)c5)cnn4c3)cc2)CC1 | 62.6 | 109 | 89.8 | 90 | 1.99% (active) | 82 | 49.4 | 57% | 32.4% | 71.8% | -33.6% (active) | 60.6% | 47.7% | 66.3 | 80.4 | 79.6% | 70.6% | 67.1% | 2.02% (active)
CC(Cc1ccco1)C(=O)NC(N)=O (stereo not drawn) | 97.4 | 95.8 | 99.2 | 106 | 107% | 97.4 | 91.9 | 103% | 120% | 109% | 110% | 103% | 110% | 96.7 | 104 | 94.6% | 97.8% | – | 101%
CN(C)c1ccc(C(=O)c2ccc(N(C)C)c(N)c2)cc1N | 40 | 75.6 | 49.3 | 53 | 13.5% | – | 56 | 42.4% | 21.3% | 6.99% (active) | 21.4% | 34.2% | 55.8% | – | 43.6 | 21.9% | 3.19% (active) | 77.3% | 13%
